# ± gives the standard deviation.
# Experiments:
# [1] = test system: MILI (PIWIL2) piRISC loaded with L1MC piRNA (26 nt); experiment: pre-steady-state target cleavage rate (min^-1); guide: L1MC piRNA 5'p-UAACUAAAUACUAUGCAAGCUGUAGG; higher = faster piRNA-guided slicing of the target
# Method in brief: (§1)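 Cleave-'n-Seq: a transcribed, DNA-blocked target RNA library (0.1 nM) was mixed with 1 nM active affinity-purified piRISC carrying one synthetic guide, with or without 500 nM GTSF1 partner protein, in HEPES–potassium acetate buffer at 33 °C for 0–8 or 0–960 min. Uncleaved targets were sequenced and normalised to depth and to weakly complementary targets. Three trials were pooled, and k3 was capped at 0.0001 min^-1. The pre-steady-state cleavage rate came from a burst-and-steady-state fit.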
# [2] = test system: EfPiwi piRISC loaded with L1MC piRNA (26 nt); experiment: pre-steady-state target cleavage rate (min^-1); auxiliary factor: none (no Gtsf1); guide: L1MC piRNA 5'p-UAACUAAAUACUAUGCAAGCUGUAGG; higher = faster piRNA-guided slicing of the target
# Method in brief: as §1
# [3] = test system: EfPiwi piRISC loaded with L1MC piRNA (26 nt); experiment: pre-steady-state target cleavage rate (min^-1); auxiliary factor: 500 nM Ephydatia muelleri Gtsf1; guide: L1MC piRNA 5'p-UAACUAAAUACUAUGCAAGCUGUAGG; MIWI and MILI are mouse PIWI proteins and EfPiwi is from a freshwater sponge; tags in brackets are library labels; higher = faster piRNA-guided slicing of the target
# Method in brief: as §1
# [4] = auxiliary factor: none (no GTSF1)
# [5] = auxiliary factor: 500 nM mouse GTSF1
sequence,measurement,setting,value
UCCUGGAUGUCGAACGUAUGUAUUUAGUAA,pre-steady-state target cleavage rate,[1]; [4],< 0.0001
UCCUGGAUGUCGAACCAUAGUUUUAGUUA,pre-steady-state target cleavage rate,[2],< 0.0001
same,pre-steady-state target cleavage rate,[3],< 0.0001
UCCUGGAUGUCGAACGUAAGUAUUUAUUUA,pre-steady-state target cleavage rate,[1]; [4],< 0.0001
UCCUGCUACAGCAUCCAUAGUAUUUAGUUA,pre-steady-state target cleavage rate,[1]; [5],0.195 ± 0.047
same,pre-steady-state target cleavage rate,[2],< 0.0001
same,pre-steady-state target cleavage rate,[3],0.00233 ± 0.0017
UCCUGGAUGAGCUUGCAUAGUCUUUAGUUA,pre-steady-state target cleavage rate,[1]; [5],0.0764 ± 0.012
same,pre-steady-state target cleavage rate,[1]; [4],0.00627 ± 0.0022
same,pre-steady-state target cleavage rate,[2],0.0128 ± 0.0056
same,pre-steady-state target cleavage rate,[3],0.0107 ± 0.0033
UCCUGGAUGUCGAACGUUAGUAUUUAGAUA,pre-steady-state target cleavage rate,[2],< 0.0001
same,pre-steady-state target cleavage rate,[3],< 0.0001
UCCUGGUACAGCUUGCAUAGAUUUUACAAA,pre-steady-state target cleavage rate,[1]; [5],0.00751 ± 0.0049
UCCUGCUACAGCUUGCAUAGUAUUUAGCUA,pre-steady-state target cleavage rate,[2],< 0.0001
same,pre-steady-state target cleavage rate,[3],0.00339 ± 0.0014
UCCUGGAAGUGCUUGCAUAGUAUUUAGAAA,pre-steady-state target cleavage rate,[1]; [5],0.00889 ± 0.0052
same,pre-steady-state target cleavage rate,[2],< 0.0001
same,pre-steady-state target cleavage rate,[3],0.00379 ± 0.0018
UCCUGGAUGUGCUUGGAUAGUAUUUAGAUA,pre-steady-state target cleavage rate,[1]; [5],0.00891 ± 0.0052
UCCUGGAUCAGCUUGCAUAGUAUUUUAGUUA,pre-steady-state target cleavage rate,[1]; [5],0.23 ± 0.025
same,pre-steady-state target cleavage rate,[1]; [4],0.0107 ± 0.0028
same,pre-steady-state target cleavage rate,[2],0.0111 ± 0.0065
same,pre-steady-state target cleavage rate,[3],0.0214 ± 0.0071
UCCUCGUACAGCUUGCAUAGAAUUUAGUUA,pre-steady-state target cleavage rate,[1]; [5],0.0473 ± 0.0079
same,pre-steady-state target cleavage rate,[2],0.00853 ± 0.0037
same,pre-steady-state target cleavage rate,[3],0.00771 ± 0.0018
UCCUGCUACAGCUACGAUAGUAUUUAGUAA,pre-steady-state target cleavage rate,[1]; [5],0.185 ± 0.035
UCCUGGAUGUCGAACGUUACUUUUUAGUUA,pre-steady-state target cleavage rate,[1]; [4],< 0.0001
UCCUGGAUCAGGAUGCAUAGUAUUUACAAA,pre-steady-state target cleavage rate,[1]; [5],0.0127 ± 0.0048
UCCUGGUACAGCUUGCAUUAGUAUUUAGUUA,pre-steady-state target cleavage rate,[1]; [5],0.017 ± 0.0074
UCCUGGAUGUCGAACGAAAGUAUUUAGUAA,pre-steady-state target cleavage rate,[1]; [4],< 0.0001
UCCUGCUACACGAUGCAUAGUAUUUUCAAA,pre-steady-state target cleavage rate,[1]; [5],0.117 ± 0.034
UCCUGGAACAGCUUGGUUAGUAUUUAGAAA,pre-steady-state target cleavage rate,[1]; [5],0.16 ± 0.04
UCCUGCUACAGCUACGAUAGUAUUUAGAAA,pre-steady-state target cleavage rate,[1]; [5],0.0517 ± 0.019
UCCUGGAUGUCGAUGCAUAGUUAUUUAGUUA,pre-steady-state target cleavage rate,[1]; [5],0.00685 ± 0.0037

# Reference: the supplement of paper PMC10338343
